Where a name gives a salt, the structure may show the parent alone. ± gives the standard error. Hit rate of the full screen: of about 1,300 compounds, about 130 (10%) showed an effect of 50% or more. The entries come from a sample that favours strong results as a whole.

The test system of the experiment is Trichoderma virens ATCC 9645. Description: growth yield (OD600) with compound + IPBC relative to untreated control; higher = less growth inhibition. The note with it: compound concentration: 100 uM, IPBC concentration: 200 ng/ml. The gist of the method: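 Plates were read for OD600 at 40 h and 72 h after Trichoderma virens ATCC 9645 spores (15,000 spores ml^−1 in potato dextrose broth) were grown at 30 °C with library compounds at 100 μM final, with or without a biocide at 200 ng ml^−1. Growth is stated relative to the control with neither agent, as the mean of duplicate screens.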

Consider `CC(c1cc2ccccc2s1)N(O)C(N)=O` (stereo not given) [Zileuton] + CCCCNC(=O)OCC#CI [3-iodo-2-propynyl butylcarbamate (IPBC)], for which the growth yield by setting is: (40 h) 89.1 ± 3.3%; (72 h) 90.8 ± 2.1%.
For `NCCCCCC(=O)O` [Aminocaproic acid] + CCCCNC(=O)OCC#CI [3-iodo-2-propynyl butylcarbamate (IPBC)], in that order: 103 ± 13% and 98.9 ± 6.8%.
For `Nc1ncnc2c1ncn2C1OC(COP(=O)(O)O)C(O)C1O` (stereo not given) [Adenosine 5'-monophosphate monohydrate] + CCCCNC(=O)OCC#CI [3-iodo-2-propynyl butylcarbamate (IPBC)], in that order: 79.4 ± 1.3% and 91.2 ± 1.1%.
The corresponding values for `CC(C)(C)NC(=O)[C@@H]1CN(Cc2cccnc2)CCN1C[C@@H](O)C[C@@H](Cc1ccccc1)C(=O)N[C@H]1c2ccccc2C[C@H]1O` [Indinavir sulfate] + CCCCNC(=O)OCC#CI [3-iodo-2-propynyl butylcarbamate (IPBC)] are 88.5 ± 3.3% and 89.78 ± 0.84%.
Consider `Cc1nnc(NS(=O)(=O)c2ccc(N)cc2)s1` [Sulfamethizole] + CCCCNC(=O)OCC#CI [3-iodo-2-propynyl butylcarbamate (IPBC)], for which the growth yield by setting is: (40 h) 93.7 ± 8.9%; (72 h) 97.3 ± 7.1%.
The corresponding values for `Cc1cc(/C=C/c2ccc3cc(N(C)C)ccc3[n+]2C)c(C)n1-c1ccccc1` [Pyrvinium pamoate] + CCCCNC(=O)OCC#CI [3-iodo-2-propynyl butylcarbamate (IPBC)] are 111 ± 4.5% and 111 ± 3.1%.
As to `C[N+]1(C)CCCC(OC(=O)C(O)(c2ccccc2)c2ccccc2)C1` (stereo not given) [Mepenzolate bromide] + CCCCNC(=O)OCC#CI [3-iodo-2-propynyl butylcarbamate (IPBC)], the growth yield is, setting by setting: (40 h) 83.2%; (72 h) 85.7 ± 0.94%.
For `C=CCSCC1Nc2cc(Cl)c(S(N)(=O)=O)cc2S(=O)(=O)N1` (stereo not given) [Althiazide] + CCCCNC(=O)OCC#CI [3-iodo-2-propynyl butylcarbamate (IPBC)], in that order: 98.16 ± 0.32% and 96.7 ± 0.21%.
For `CC=CC(=O)N(CC)c1ccccc1C` [Crotamiton] + CCCCNC(=O)OCC#CI [3-iodo-2-propynyl butylcarbamate (IPBC)], in that order: 98.8 ± 5.1% and 102 ± 2.2%.
The corresponding values for `CCN1CCC[C@H]1CNC(=O)c1c(OC)ccc(Br)c1OC` [Remoxipride Hydrochloride] + CCCCNC(=O)OCC#CI [3-iodo-2-propynyl butylcarbamate (IPBC)] are 101 ± 3.5% and 99 ± 1.5%.
Turning to `Clc1ccc(COC(Cn2ccnc2)c2ccc(Cl)cc2Cl)c(Cl)c1` (stereo not given) [Miconazole] + CCCCNC(=O)OCC#CI [3-iodo-2-propynyl butylcarbamate (IPBC)], the growth yield is 2.8591 ± 3.6e-15% (40 h) and 2.41 ± 0.1% (72 h).
The corresponding values for `Clc1ccc(CCC(Cn2ccnc2)Sc2c(Cl)cccc2Cl)cc1` (stereo not given) [Butoconazole nitrate] + CCCCNC(=O)OCC#CI [3-iodo-2-propynyl butylcarbamate (IPBC)] are 3.18% and 2.62 ± 0.1%.
The corresponding values for `Clc1ccc(CO/N=C(\Cn2ccnc2)c2ccc(Cl)cc2Cl)c(Cl)c1` [Oxiconazole Nitrate] + CCCCNC(=O)OCC#CI [3-iodo-2-propynyl butylcarbamate (IPBC)] are 3.49 ± 0.32% and 2.1 ± 0.21%.
For the molecule `C=CCOC(Cn1ccnc1)c1ccc(Cl)cc1Cl` (stereo not given) [Enilconazole] + CCCCNC(=O)OCC#CI [3-iodo-2-propynyl butylcarbamate (IPBC)], the growth yield by setting is: (40 h) 3.34 ± 0.16%; (72 h) 2.94 ± 0.21%.
`CC(=O)NCCCS(=O)(=O)O` [Acamprosate calcium] + CCCCNC(=O)OCC#CI [3-iodo-2-propynyl butylcarbamate (IPBC)]: the growth yield was 102.9 ± 0.32% (40 h) and 94.3 ± 2.4% (72 h).
The corresponding values for `CCCCC(=O)O[C@H]1CC[C@H]2[C@@H]3CCc4cc(O)ccc4[C@H]3CC[C@]12C` [Estradiol Valerate] + CCCCNC(=O)OCC#CI [3-iodo-2-propynyl butylcarbamate (IPBC)] are 92.29 ± 0.48% and 92.2 ± 2.4%.
The corresponding values for `O=C1O[C@H]([C@@H](O)CO)C(O)=C1O` [Ascorbic acid] + CCCCNC(=O)OCC#CI [3-iodo-2-propynyl butylcarbamate (IPBC)] are 92.1 ± 0.95% and 96.28 ± 0.63%.
For `CN[C@@H]1[C@@H](O)[C@@H](O[C@@H]2[C@@H](O)[C@H](O[C@H]3OC(CN)=CC[C@H]3N)[C@@H](N)C[C@H]2N)OC[C@]1(C)O` [Sisomicin sulfate] + CCCCNC(=O)OCC#CI [3-iodo-2-propynyl butylcarbamate (IPBC)], in that order: 85.6 ± 3.6% and 91.9 ± 3.6%.
For the molecule `Cc1ccccc1OCC(O)CO` (stereo not given) [Mephenesin] + CCCCNC(=O)OCC#CI [3-iodo-2-propynyl butylcarbamate (IPBC)], the growth yield by setting is: (40 h) 93.7 ± 2.9%; (72 h) 99 ± 0.63%.
For `CNCC(O)c1ccc(O)cc1` (racemic) [(+,-)-Synephrine] + CCCCNC(=O)OCC#CI [3-iodo-2-propynyl butylcarbamate (IPBC)], in that order: 81.3 ± 3.8% and 93.8 ± 6.3%.
On to `NC(=O)C[S+]([O-])C(c1ccccc1)c1ccccc1` (stereo not given) [Modafinil] + CCCCNC(=O)OCC#CI [3-iodo-2-propynyl butylcarbamate (IPBC)], for which the growth yield by setting is: (40 h) 82 ± 3.5%; (72 h) 93.5 ± 2.9%.
The corresponding values for `C[C@]12C=CC(=O)C=C1CC[C@@H]1[C@@H]2C(=O)C[C@@]2(C)[C@H]1CC[C@]2(O)C(=O)CO` [Prednisone] + CCCCNC(=O)OCC#CI [3-iodo-2-propynyl butylcarbamate (IPBC)] are 90.9 ± 1.9% and 91.5 ± 1.3%.
For `CCCC(C)C1(CC)C(=O)NC(=O)NC1=O` (stereo not given) [Pentobarbital] + CCCCNC(=O)OCC#CI [3-iodo-2-propynyl butylcarbamate (IPBC)], in that order: 87.4 ± 2.9% and 94.2 ± 2.7%.
For `C/C=C(/C(=C/C)c1ccc(O)cc1)c1ccc(O)cc1` [Dienestrol] + CCCCNC(=O)OCC#CI [3-iodo-2-propynyl butylcarbamate (IPBC)], in that order: 94.8 ± 3.3% and 93.8 ± 2.3%.
Consider `CCC(C)(CN(C)C)OC(=O)c1ccccc1` (stereo not given) [Amyleine hydrochloride] + CCCCNC(=O)OCC#CI [3-iodo-2-propynyl butylcarbamate (IPBC)], for which the growth yield was found to be 88 ± 1.3% (40 h) and 92 ± 2% (72 h).
For `COc1ccc(Cl)cc1C(=O)NCCc1ccc(S(=O)(=O)NC(=O)NC2CCCCC2)cc1` [Glibenclamide] + CCCCNC(=O)OCC#CI [3-iodo-2-propynyl butylcarbamate (IPBC)], in that order: 101 ± 6.8% and 108 ± 5.5%.
The corresponding values for `Clc1ccc(C(Cn2ccnc2)OCc2csc3c(Cl)cccc23)c(Cl)c1` (stereo not given) [Sertaconazole nitrate] + CCCCNC(=O)OCC#CI [3-iodo-2-propynyl butylcarbamate (IPBC)] are 3.97 ± 0.16% and 3.57 ± 0.42%.
For `CCOc1ccc2c(c1)C(C)=CC(C)(C)N2` [Ethoxyquin] + CCCCNC(=O)OCC#CI [3-iodo-2-propynyl butylcarbamate (IPBC)], in that order: 98.3 ± 17% and 98.9 ± 12%.
`CCc1c(C)[nH]c2c1C(=O)C(CN1CCOCC1)CC2` (stereo not given) [Molindone hydrochloride] + CCCCNC(=O)OCC#CI [3-iodo-2-propynyl butylcarbamate (IPBC)]: the growth yield by setting is: (40 h) 102 ± 13%; (72 h) 101 ± 8.9%.
The corresponding values for `CO[C@@H]1[C@@H](OC(N)=O)[C@@H](O)[C@H](Oc2ccc3c(O)c(NC(=O)c4ccc(O)c(CC=C(C)C)c4)c(=O)oc3c2C)OC1(C)C` [Novobiocin sodium salt] + CCCCNC(=O)OCC#CI [3-iodo-2-propynyl butylcarbamate (IPBC)] are 91.7 ± 12% and 115 ± 14%.
The corresponding values for `N#Cc1ccc(C(c2ccc(C#N)cc2)n2cncn2)cc1` [Letrozole] + CCCCNC(=O)OCC#CI [3-iodo-2-propynyl butylcarbamate (IPBC)] are 98.6 ± 8.1% and 98.5 ± 1.6%.
For `c1ccc(-c2ccc(C(c3ccccc3)n3ccnc3)cc2)cc1` (stereo not given) [Bifonazole] + CCCCNC(=O)OCC#CI [3-iodo-2-propynyl butylcarbamate (IPBC)], in that order: 4.92 ± 0.16% and 3.25 ± 0.1%.
Take `O=C(C1CCCCC1)N1CC(=O)N2CCc3ccccc3C2C1` (stereo not given) [Praziquantel] + CCCCNC(=O)OCC#CI [3-iodo-2-propynyl butylcarbamate (IPBC)]: the growth yield reads like this: (40 h) 71 ± 7.5%; (72 h) 87.3 ± 3.8%.
The corresponding values for `O=[N+]([O-])O[C@H]1CO[C@H]2[C@@H]1OC[C@H]2O[N+](=O)[O-]` [Isosorbide dinitrate] + CCCCNC(=O)OCC#CI [3-iodo-2-propynyl butylcarbamate (IPBC)] are 90.9 ± 7.6% and 94.4 ± 5.7%.
Take `NS(=O)(=O)c1cc2c(cc1Cl)NC(C(Cl)Cl)NS2(=O)=O` (stereo not given) [Trichlormethiazide] + CCCCNC(=O)OCC#CI [3-iodo-2-propynyl butylcarbamate (IPBC)]: the growth yield (40 h) stood at 97.5 ± 16% and the growth yield (72 h) was determined as 97.3 ± 12%.
For `C[C@@H]1CN([C@H]2CC[C@](C#N)(c3ccc(F)cc3)CC2)CC[C@]1(C(=O)O)c1ccccc1` [Levocabastine hydrochloride] + CCCCNC(=O)OCC#CI [3-iodo-2-propynyl butylcarbamate (IPBC)], in that order: 118 ± 11% and 111 ± 7.3%.
`CC(C)OC(=O)CCC/C=C\C[C@@H]1[C@@H](CC[C@@H](O)CCc2ccccc2)[C@H](O)C[C@@H]1O` [Latanoprost] + CCCCNC(=O)OCC#CI [3-iodo-2-propynyl butylcarbamate (IPBC)]: the growth yield stood at 90.5 ± 1.9% (40 h) and 93 ± 3.9% (72 h).
The corresponding values for `CC(=O)CC(c1ccccc1)c1c(O)c2ccccc2oc1=O` (stereo not given) [Warfarin] + CCCCNC(=O)OCC#CI [3-iodo-2-propynyl butylcarbamate (IPBC)] are 88.5 ± 2.1% and 93.03 ± 0.1%.
Turning to `CCc1oc2ccccc2c1C(=O)c1cc(Br)c(O)c(Br)c1` [Benzbromarone] + CCCCNC(=O)OCC#CI [3-iodo-2-propynyl butylcarbamate (IPBC)], the growth yield (40 h) worked out at 43.68 ± 0.16% and the growth yield (72 h) is 99.3 ± 8.1%.
For `O=c1oc2ccccc2c(O)c1Cc1c(O)c2ccccc2oc1=O` [Dicumarol] + CCCCNC(=O)OCC#CI [3-iodo-2-propynyl butylcarbamate (IPBC)], in that order: 92.3 ± 6.5% and 93.2 ± 3%.
